Results reported in the supplement of paper PMC6288085.
Where a name gives a salt, the structure may show the parent alone. ± gives the uncertainty stated by the source.

The molecules below were run on Caenorhabditis elegans N2 (assay: food intake (mean delta OD600 / animal over 72 h) with 50 uM loxapine co-treatment (OD600 units per animal); higher = more food eaten (less suppression of loxapine-induced hyperphagia)). Settings: first compound 33 µM, loxapine concentration 50 µM.
Description: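 C. elegans N2 adults (FUDR-sterilised, day 1) in 96-well plates fed gamma-irradiated bacteria. Each library drug (MedChemExpress FDA-approved library) at 33 uM was combined with loxapine at 50 uM. Food intake was measured as bacterial clearance: the change in OD600 from day 1 to 72 h, normalised per animal (mean over 14-21 wells of about 10-12 worms). Drugs flagged for bacterial lysis or sickness were excluded by the authors.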
Molecule `CC(=O)O[C@H]1Cc2ccccc2N(C(N)=O)c2ccccc21` [eslicarbazepine (acetate)] + CN1CCN(C2=Nc3ccccc3Oc3ccc(Cl)cc32)CC1 [loxapine] has a food intake of 0.0232 ± 0.0043. `CCOc1ccccc1OCCN[C@H](C)Cc1ccc(OC)c(S(N)(=O)=O)c1` [tamsulosin] + CN1CCN(C2=Nc3ccccc3Oc3ccc(Cl)cc32)CC1 [loxapine] gave a food intake of 0.022 ± 0.0032. In the case of `CC(=O)CCCCn1c(=O)c2c(ncn2C)n(C)c1=O` [pentoxifylline] + CN1CCN(C2=Nc3ccccc3Oc3ccc(Cl)cc32)CC1 [loxapine], the food intake is reported as 0.0226 ± 0.002. In the case of `O=C(C1CCCCC1)N1CC(=O)N2CCc3ccccc3C2C1` (stereo not given) [praziquantel] + CN1CCN(C2=Nc3ccccc3Oc3ccc(Cl)cc32)CC1 [loxapine], the food intake is reported as 0.0224 ± 0.0023. Work on `[F-].[Na+]` [sodium fluoride] + CN1CCN(C2=Nc3ccccc3Oc3ccc(Cl)cc32)CC1 [loxapine] yielded a food intake of 0.0241 ± 0.0018. `C[C@H]1c2cccc(O)c2C(=O)C2=C(O)[C@]3(O)C(=O)C(C(N)=O)=C(O)[C@@H](N(C)C)[C@@H]3[C@@H](O)[C@@H]21` [doxycycline] + CN1CCN(C2=Nc3ccccc3Oc3ccc(Cl)cc32)CC1 [loxapine] showed a food intake of 0.0161 ± 0.0037. `N=C(N)c1ccc(OCCCCCOc2ccc(C(=N)N)cc2)cc1` [pentamidine (isethionate)] + CN1CCN(C2=Nc3ccccc3Oc3ccc(Cl)cc32)CC1 [loxapine] was tested, and the food intake was 0.0232 ± 0.0025. For `C#C[C@]1(O)CC[C@H]2[C@@H]3CCC4=CC(=O)CC[C@@H]4[C@H]3C(=C)C[C@@]21CC` [etonogestrel] + CN1CCN(C2=Nc3ccccc3Oc3ccc(Cl)cc32)CC1 [loxapine], the food intake was 0.0244 ± 0.012. Work on `Nc1ccc(S(=O)(=O)c2ccc(N)cc2)cc1` [dapsone] + CN1CCN(C2=Nc3ccccc3Oc3ccc(Cl)cc32)CC1 [loxapine] yielded a food intake of 0.0216 ± 0.006. `Nc1nc2c(ncn2COC(CO)CO)c(=O)[nH]1` [ganciclovir] + CN1CCN(C2=Nc3ccccc3Oc3ccc(Cl)cc32)CC1 [loxapine] was tested, and the food intake was 0.0236 ± 0.0019. `CC(C(=O)O)c1ccc2c(c1)CC(=O)c1ccccc1S2` (stereo not given) [zaltoprofen] + CN1CCN(C2=Nc3ccccc3Oc3ccc(Cl)cc32)CC1 [loxapine] was tested, and the food intake was 0.0216 ± 0.0032. `CCOC(=O)c1c(CSc2ccccc2)n(C)c2cc(Br)c(O)c(CN(C)C)c12` [arbidol (hydrochloride)] + CN1CCN(C2=Nc3ccccc3Oc3ccc(Cl)cc32)CC1 [loxapine] showed a food intake of 0.0227 ± 0.0057. For `CO/N=C(\C(=O)N[C@@H]1C(=O)N2C(C(=O)O)=C(CSC(=O)c3ccco3)CS[C@H]12)c1csc(N)n1` [ceftiofur (sodium)] + CN1CCN(C2=Nc3ccccc3Oc3ccc(Cl)cc32)CC1 [loxapine], the food intake was 0.0225 ± 0.0037. Molecule `FC(F)(F)C(Cl)Br` (stereo not given) [halothane] + CN1CCN(C2=Nc3ccccc3Oc3ccc(Cl)cc32)CC1 [loxapine] has a food intake of 0.0227 ± 0.0031. `CC[C@H]1OC(=O)C[C@@H](O)[C@H](C)[C@@H](O[C@@H]2O[C@H](C)[C@@H](O[C@H]3C[C@@](C)(O)[C@@H](O)[C@H](C)O3)[C@H](N(C)C)[C@H]2O)[C@@H](CC=O)C[C@@H](C)C(=O)/C=C/C(C)=C/[C@@H]1CO[C@@H]1O[C@H](C)[C@@H](O)[C@@H](OC)[C@H]1OC` [Tylosin (tartrate)] + CN1CCN(C2=Nc3ccccc3Oc3ccc(Cl)cc32)CC1 [loxapine] gave a food intake of 0.021 ± 0.0039. For `O=C(O)CCCCCCCC(=O)O` [azelaic acid] + CN1CCN(C2=Nc3ccccc3Oc3ccc(Cl)cc32)CC1 [loxapine], the food intake was 0.0259 ± 0.018. Work on `Cc1ccnc(NS(=O)(=O)c2ccc(N)cc2)n1` [sulfamerazine] + CN1CCN(C2=Nc3ccccc3Oc3ccc(Cl)cc32)CC1 [loxapine] yielded a food intake of 0.0224 ± 0.0031. Molecule `O=c1n(CCCN2CCN(c3cccc(Cl)c3)CC2)nc2ccccn12` [trazodone (hydrochloride)] + CN1CCN(C2=Nc3ccccc3Oc3ccc(Cl)cc32)CC1 [loxapine] has a food intake of 0.0285 ± 0.035. `NC(=O)c1ncn([C@@H]2O[C@H](CO)[C@@H](O)[C@H]2O)n1` [ribavirin] + CN1CCN(C2=Nc3ccccc3Oc3ccc(Cl)cc32)CC1 [loxapine] gave a food intake of 0.0212 ± 0.0037. In the case of `CC(=O)N1CCN(c2ccc(OCC3COC(Cn4ccnc4)(c4ccc(Cl)cc4Cl)O3)cc2)CC1` (stereo not given) [ketoconazole] + CN1CCN(C2=Nc3ccccc3Oc3ccc(Cl)cc32)CC1 [loxapine], the food intake is reported as 0.0239 ± 0.0034. `Nc1ccc(O)c(C(=O)O)c1` [5-Aminosalicylic acid] + CN1CCN(C2=Nc3ccccc3Oc3ccc(Cl)cc32)CC1 [loxapine] gave a food intake of 0.0212 ± 0.0048. For `CC(C)NCC(O)COc1ccc(CCOCC2CC2)cc1` (stereo not given) [betaxolol (hydrochloride)] + CN1CCN(C2=Nc3ccccc3Oc3ccc(Cl)cc32)CC1 [loxapine], the food intake was 0.025 ± 0.003. `CCCC(=O)Nc1ncnc2c1ncn2[C@@H]1O[C@@H]2COP(=O)(O)O[C@H]2[C@H]1OC(=O)CCC` [bucladesine (calcium salt)] + CN1CCN(C2=Nc3ccccc3Oc3ccc(Cl)cc32)CC1 [loxapine] showed a food intake of 0.022 ± 0.0033. `COc1cc(O)c(C(=O)c2ccccc2)cc1S(=O)(=O)O` [sulisobenzone] + CN1CCN(C2=Nc3ccccc3Oc3ccc(Cl)cc32)CC1 [loxapine] was tested, and the food intake was 0.0234 ± 0.0024. In the case of `CC(=O)C1C(=O)C=C(C)OC1=O` (stereo not given) [dehydroacetic acid] + CN1CCN(C2=Nc3ccccc3Oc3ccc(Cl)cc32)CC1 [loxapine], the food intake is reported as 0.0214 ± 0.0043. In the case of `Cc1cccc(-c2nn3c(c2-c2ccnc4ccc(C(N)=O)cc24)CCC3)n1` + CN1CCN(C2=Nc3ccccc3Oc3ccc(Cl)cc32)CC1 [loxapine], the food intake is reported as 0.0252 ± 0.0052. For `CCN(CC)CCOC(=O)c1ccc(N)cc1` [procaine (hydrochloride)] + CN1CCN(C2=Nc3ccccc3Oc3ccc(Cl)cc32)CC1 [loxapine], the food intake was 0.0224 ± 0.0034. In the case of `CC[C@H]1OC(=O)[C@H](C)[C@@H](O[C@H]2C[C@@](C)(OC)[C@@H](O)[C@H](C)O2)[C@H](C)[C@@H](O[C@@H]2O[C@H](C)C[C@H](N(C)C)[C@H]2O)[C@](C)(O)C[C@@H](C)[C@@H]2N[C@@H](COCCOC)O[C@H]([C@H]2C)[C@]1(C)O` [dirithromycin] + CN1CCN(C2=Nc3ccccc3Oc3ccc(Cl)cc32)CC1 [loxapine], the food intake is reported as 0.0208 ± 0.0079. `COc1ccc2[nH]c([S@@+]([O-])Cc3ncc(C)c(OC)c3C)nc2c1` [Esomeprazole (magnesium trihydrate)] + CN1CCN(C2=Nc3ccccc3Oc3ccc(Cl)cc32)CC1 [loxapine] showed a food intake of 0.0226 ± 0.0041. `C[C@@H]1CCN(C(=O)CC#N)C[C@@H]1N(C)c1ncnc2[nH]ccc12` [tofacitinib (citrate)] + CN1CCN(C2=Nc3ccccc3Oc3ccc(Cl)cc32)CC1 [loxapine] was tested, and the food intake was 0.0227 ± 0.0047. For `C1CCN2C[C@@H]3C[C@@H](CN4CCCC[C@@H]34)[C@H]2C1` [(-)-sparteine (sulfate pentahydrate)] + CN1CCN(C2=Nc3ccccc3Oc3ccc(Cl)cc32)CC1 [loxapine], the food intake was 0.0235 ± 0.0013. Work on `CCOC(=O)/C=C(C)/C=C/C=C(C)/C=C/c1c(C)cc(OC)c(C)c1C` [etretinate] + CN1CCN(C2=Nc3ccccc3Oc3ccc(Cl)cc32)CC1 [loxapine] yielded a food intake of 0.0213 ± 0.0039. In the case of `CC1CNc2c(cccc2S(=O)(=O)N[C@@H](CCCNC(=N)N)C(=O)N2CC[C@@H](C)C[C@@H]2C(=O)O)C1` (stereo not given in full) [argatroban (monohydrate)] + CN1CCN(C2=Nc3ccccc3Oc3ccc(Cl)cc32)CC1 [loxapine], the food intake is reported as 0.0229 ± 0.002. `CNC(=O)[C@H](Cc1c[nH]c2ccccc12)NC(=O)[C@@H](CC(=O)NO)CC(C)C` + CN1CCN(C2=Nc3ccccc3Oc3ccc(Cl)cc32)CC1 [loxapine] was tested, and the food intake was 0.0195 ± 0.0054. `CC(C)(Oc1ccc(CCNC(=O)c2ccc(Cl)cc2)cc1)C(=O)O` [bezafibrate] + CN1CCN(C2=Nc3ccccc3Oc3ccc(Cl)cc32)CC1 [loxapine] was tested, and the food intake was 0.0212 ± 0.0034. `CC1=C(C)C(=O)C(C(CCCCCC(=O)O)c2ccccc2)=C(C)C1=O` (stereo not given) [seratrodast] + CN1CCN(C2=Nc3ccccc3Oc3ccc(Cl)cc32)CC1 [loxapine] showed a food intake of 0.0265 ± 0.0088. For `O=C1N=C(O)NC1(c1ccccc1)c1ccccc1` [phenytoin (sodium)] + CN1CCN(C2=Nc3ccccc3Oc3ccc(Cl)cc32)CC1 [loxapine], the food intake was 0.0233 ± 0.0031. With `Clc1ccc(COC(Cn2ccnc2)c2ccc(Cl)cc2Cl)c(Cl)c1` (stereo not given) [miconazole (nitrate)] + CN1CCN(C2=Nc3ccccc3Oc3ccc(Cl)cc32)CC1 [loxapine] the food intake was 0.0169 ± 0.005. For `NC12CC3CC(CC(C3)C1)C2` [amantadine (hydrochloride)] + CN1CCN(C2=Nc3ccccc3Oc3ccc(Cl)cc32)CC1 [loxapine], the food intake was 0.0253 ± 0.003. `Cc1cc(C)c2c(c1)[C@@H](N(Cc1cc(C(F)(F)F)cc(C(F)(F)F)c1)c1nnn(C)n1)CCCN2C[C@H]1CC[C@H](C(=O)O)CC1` [Evacetrapib] + CN1CCN(C2=Nc3ccccc3Oc3ccc(Cl)cc32)CC1 [loxapine] was tested, and the food intake was 0.0229 ± 0.0033.
